Nine molecules from PubChem BioAssay (NCI) can be followed below.

Holding throughout (assay): NCI-60 one-dose screen, 48 h (100 = growth as untreated, 0 = no growth, -100 = all killed)
For one assay, the system named is SR leukemia. As to conditions: 10 µM unless noted.
A further assay deals with RPMI-8226 leukemia. As to conditions: 10 µM unless noted.
A further assay relates to OVCAR-8 ovarian. As to conditions: 10 µM unless noted.
The next assay has as its system OVCAR-5 ovarian. As to conditions: 10 µM unless noted.
The test system of another assay is OVCAR-4 ovarian. As to conditions: 10 µM unless noted.
A further assay deals with SK-OV-3 ovarian. As to conditions: 10 µM unless noted.
A further assay deals with IGROV1 ovarian. As to conditions: 10 µM unless noted.
The next assay has as its system OVCAR-3 ovarian. As to conditions: 10 µM unless noted.
Another assay has as its system HS 578T breast. As to conditions: 10 µM.
The next assay has as its system NCI/ADR-RES ovarian. As to conditions: 10 µM unless noted.
In the next assay the test system is T-47D breast. As to conditions: 10 µM unless noted.
The test system of another assay is BT-549 breast. As to conditions: 10 µM unless noted.
The next assay has as its system MDA-MB-435 melanoma. As to conditions: 10 µM unless noted.
The subject of a further assay is SW-620 colon. As to conditions: 10 µM unless noted.
A further assay relates to MCF7 breast. As to conditions: 10 µM unless noted.
The subject of another assay is HCT-116 colon. As to conditions: 10 µM unless noted.
A further assay concerns HCC-2998 colon. As to conditions: 10 µM.
For another assay, the system named is KM12 colon. As to conditions: 10 µM unless noted.

Compounds without any hit were thinned out: in the full panel of roughly 83,000, 20% have a hit.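 In brief: 96-well plates, 48 h treatment, single concentration, percent growth endpoint.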 Unmarked numbers belong to inactive results. Calls of active or inactive are those of the source. Rule for the calls: active = growth percent below 10; inactive = the rest.

For `COc1ccc2c(CCc3ccc(Cl)cc3)c3[n+](cc2c1OC)CCc1cc2c(cc1-3)OCO2`, the growth in the assay with SR leukemia is 33.8%; with RPMI-8226 leukemia it was 20.7%; in the assay with OVCAR-8 ovarian, 51%; in the assay with OVCAR-5 ovarian, 86.2%; in the assay on OVCAR-4 ovarian, 24.4%; in the assay on SK-OV-3 ovarian, 75.2%. In addition, the growth in the assay on IGROV1 ovarian was 40.8%; in the assay on OVCAR-3 ovarian, 44.2%; with HS 578T breast, 79.6%; in the assay with NCI/ADR-RES ovarian, 101%; with T-47D breast, 24.9%; in the assay on BT-549 breast it was 18.5%. The growth was 1.77% (active) in the assay on MDA-MB-435 melanoma; 73.2% in the assay with SW-620 colon; 60.4% with MCF7 breast; 36.5% with HCT-116 colon; 36.2% in the assay with HCC-2998 colon; 34.4% in the assay with KM12 colon.

Take `CC(C)c1ccc(/C=N/Nc2nc3ccccc3s2)cc1`: the growth in the assay with SR leukemia was 89.9%; with RPMI-8226 leukemia, 88.4%; in the assay with OVCAR-8 ovarian, 87.5%; in the assay on OVCAR-5 ovarian, 102%; in the assay with OVCAR-4 ovarian, 81.4%; in the assay with SK-OV-3 ovarian, 89.4%. Besides, the growth was 70% in the assay on IGROV1 ovarian; 88.7% in the assay with OVCAR-3 ovarian; 92.8% with HS 578T breast; 92.6% in the assay with NCI/ADR-RES ovarian; 78.2% in the assay on T-47D breast; 99% in the assay with BT-549 breast. Also, the growth in the assay with MDA-MB-435 melanoma was 107%; in the assay with SW-620 colon, 102%; in the assay with MCF7 breast, 76.2%; with HCT-116 colon, 89%; in the assay with HCC-2998 colon, 104%; with KM12 colon it was 89%.

Turning to `C=CC[n+]1c(/C=C/C=C2\N(C)c3ccccc3C2(C)C)sc2ccc(OC)cc21`, the growth was 11.7% with SR leukemia; 1.33% (active) in the assay on RPMI-8226 leukemia; 12.2% in the assay with OVCAR-8 ovarian; 22.4% in the assay with OVCAR-5 ovarian; 25.1% in the assay on OVCAR-4 ovarian; -13.8% (active) with SK-OV-3 ovarian. In addition, the growth in the assay on IGROV1 ovarian is 40.9%; in the assay on OVCAR-3 ovarian, 13.3%; with HS 578T breast, 53.6%; in the assay on NCI/ADR-RES ovarian, 71.7%; with T-47D breast it was 12.1%; in the assay on BT-549 breast it was 14.6%. Besides, the growth with MDA-MB-435 melanoma is 12.8%; with SW-620 colon it was 19.9%; in the assay with MCF7 breast, 6.97% (active); with HCT-116 colon, 11.6%; with HCC-2998 colon it was 30.2%; in the assay on KM12 colon, 13.4%.

Turning to `COc1cc2nc(Nc3cccc(Cl)c3)nc(N)c2cc1OC`, the growth with SR leukemia is 67.4%; in the assay on RPMI-8226 leukemia it was 35.7%; in the assay with OVCAR-8 ovarian, 87.4%; with OVCAR-5 ovarian, 111%; in the assay with OVCAR-4 ovarian, 72.7%; with SK-OV-3 ovarian, 114%. Besides, the growth is 64.5% in the assay with IGROV1 ovarian; 89.2% in the assay on OVCAR-3 ovarian; 109% in the assay with HS 578T breast; 74.1% in the assay on NCI/ADR-RES ovarian; 84.5% with T-47D breast; 78.6% with BT-549 breast. The growth is 84.7% in the assay with MDA-MB-435 melanoma; 83.6% with SW-620 colon; 81.5% in the assay with MCF7 breast; 33.7% in the assay with HCT-116 colon; -59.3% (active) in the assay with HCC-2998 colon; 61.4% with KM12 colon.

On to `COC(=O)[C@]12CC[C@@H](C)[C@H](C)[C@@H]1C1=CC[C@@H]3[C@@]4(C)C[C@@H](OC(=O)/C=C/c5ccccc5)[C@H](O)[C@@](C)(CO)[C@@H]4[C@H](O)C[C@@]3(C)[C@]1(C)CC2`, for which the growth is -18.4% (active) in the assay with SR leukemia; 9.79% (active) in the assay on RPMI-8226 leukemia; 14.6% in the assay on OVCAR-8 ovarian; -27.6% (active) in the assay on OVCAR-5 ovarian; 23.3% in the assay with OVCAR-4 ovarian; 41.9% in the assay on SK-OV-3 ovarian. In addition, the growth in the assay on IGROV1 ovarian was 31.2%; in the assay with OVCAR-3 ovarian, -37.1% (active); in the assay on HS 578T breast it was -0.549% (active); with NCI/ADR-RES ovarian, 7.34% (active); in the assay with T-47D breast it was 13.2%; with BT-549 breast, 34.4%. In addition, the growth in the assay on MDA-MB-435 melanoma is 11.5%; in the assay with SW-620 colon, -58.6% (active); in the assay with MCF7 breast, 14.3%; in the assay on HCT-116 colon, -56.4% (active); in the assay on HCC-2998 colon, -41.8% (active); with KM12 colon, -2.35% (active).

Turning to `OCCNC(=S)Nc1ccc(-c2nc(N3C[C@H]4CC[C@@H](C3)O4)c3cccn3n2)cc1`, the growth in the assay with SR leukemia is 11.1%; in the assay with RPMI-8226 leukemia, 5.44% (active); with OVCAR-8 ovarian, -7.06% (active); in the assay with OVCAR-5 ovarian, -4.85% (active); with OVCAR-4 ovarian it was -7.17% (active); in the assay on SK-OV-3 ovarian, -33.7% (active). Also, the growth was -19.9% (active) with IGROV1 ovarian; -4.31% (active) with OVCAR-3 ovarian; -28.6% (active) in the assay with HS 578T breast; 3.87% (active) in the assay on NCI/ADR-RES ovarian; -22.5% (active) with T-47D breast; -8.04% (active) with BT-549 breast. The growth in the assay on MDA-MB-435 melanoma was 0.28% (active); with SW-620 colon it was 11.6%; in the assay on MCF7 breast, 9.19% (active); in the assay with HCT-116 colon, 22.6%; in the assay with HCC-2998 colon, 20.8%; with KM12 colon, 12%.

Consider `Cc1oc2c(C(=O)N/N=C\c3ccc(O)cc3O)c[nH]c2c1C`, for which the growth with SR leukemia was 8.4% (active); with RPMI-8226 leukemia it was 25.3%; in the assay with OVCAR-8 ovarian, 13.7%; with OVCAR-5 ovarian it was 30.7%; in the assay on OVCAR-4 ovarian, 10.8%; with SK-OV-3 ovarian it was 20.6%. Besides, the growth in the assay with IGROV1 ovarian is 24.1%; in the assay with OVCAR-3 ovarian it was -16% (active); in the assay with HS 578T breast, 58.2%; in the assay on NCI/ADR-RES ovarian it was 1.19% (active); in the assay on T-47D breast, 25.7%; in the assay on BT-549 breast, -8.94% (active). Also, the growth in the assay with MDA-MB-435 melanoma is 42.8%; with SW-620 colon, 39.3%; in the assay on MCF7 breast it was 8.09% (active); in the assay with HCT-116 colon it was 10.8%; in the assay with HCC-2998 colon it was 9.7% (active); with KM12 colon it was 28.9%.

As for `CCc1cc2c(c3ccc(C(=O)CBr)cc13)CCCC2`, the growth was 91.7% in the assay with SR leukemia; 113% in the assay with RPMI-8226 leukemia; 105% in the assay with OVCAR-8 ovarian; 91.1% in the assay on OVCAR-5 ovarian; 110% in the assay with OVCAR-4 ovarian; 103% with SK-OV-3 ovarian. The growth in the assay on IGROV1 ovarian was 99.1%; in the assay with OVCAR-3 ovarian it was 102%; in the assay with HS 578T breast, 98.8%; in the assay with NCI/ADR-RES ovarian it was 93.5%; in the assay with T-47D breast, 71.2%; with BT-549 breast it was 80.3%. The growth with MDA-MB-435 melanoma is 107%; with SW-620 colon it was 111%; in the assay on MCF7 breast, 93.1%; in the assay with HCT-116 colon it was 102%; in the assay on HCC-2998 colon, 103%.

On to `NN1C(=O)CSC1=S`, for which the growth in the assay on SR leukemia is 98.5%; with RPMI-8226 leukemia, 102%; in the assay on OVCAR-8 ovarian, 111%; in the assay on OVCAR-5 ovarian it was 96.8%; in the assay on OVCAR-4 ovarian, 105%; in the assay with SK-OV-3 ovarian it was 98.6%. The growth in the assay with IGROV1 ovarian is 110%; with OVCAR-3 ovarian, 110%; with HS 578T breast, 101%; in the assay on NCI/ADR-RES ovarian it was 114%; with T-47D breast, 104%; in the assay on BT-549 breast, 93.5%. Further, the growth is 100% in the assay with MDA-MB-435 melanoma; 111% in the assay with SW-620 colon; 94.8% in the assay with MCF7 breast; 96.8% in the assay with HCT-116 colon; 110% in the assay with HCC-2998 colon; 106% in the assay with KM12 colon.
